Holding throughout (settings): mRNA level, 48 h; actives raise or lower the signal
Read-out in experiment [1]: Keratin 19 (KRT19), KRT19 (gene 3880)
Nature of the experiment: LTEA_HepaRG_KRT19: Life Technologies and Expression Analysis (LTEA) Assay for Keratin 19 (KRT19) using HepaRG (AID 2283512). Put shortly: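 KRT19 transcript levels, measured by Fluidigm qRT-PCR against three housekeeping genes, are fitted for gain or loss of signal relative to DMSO. Human HepaRG cells receive test chemicals (top 100 uM, half-log steps, 0.5% DMSO) for 48 hours.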

Read-out in experiment [2]: Lipase C (LIPC), LIPC (gene 3990)
Nature of the experiment: LTEA_HepaRG_LIPC: Life Technologies and Expression Analysis (LTEA) Assay for Lipase C (LIPC) using HepaRG (AID 2283514). A digest of the protocol:
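HepaRG, 48 h exposure, 8-pt half-log series from 100 uM in 0.5% DMSO, duplicates. Readout: LIPC mRNA by Fluidigm qRT-PCR, housekeeping-normalized (ACTB/GAPDH/POLR2A). Gain or loss fitted bidirectionally against DMSO baseline.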

Read-out in experiment [3]: Lipoprotein lipase (LPL), LPL (gene 4023)
Nature of the experiment: LTEA_HepaRG_LPL: Life Technologies and Expression Analysis (LTEA) Assay for Lipoprotein lipase (LPL) using HepaRG (AID 2283515). Put shortly: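 HepaRG, 48 h exposure, 8-pt half-log dilutions from 100 uM, 0.5% DMSO vehicle, duplicates; qRT-PCR (Fluidigm array) of LPL mRNA vs housekeeping genes; bidirectional curve fit relative to DMSO baseline.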

Read-out in experiment [4]: MicroRNA 122 (MIR122), gene 406906
Nature of the experiment: LTEA_HepaRG_MIR122: Life Technologies and Expression Analysis (LTEA) Assay for MicroRNA 122 (MIR122) using HepaRG (AID 2283516). Further: the transcript read is the microRNA miR-122. A digest of the protocol: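 qRT-PCR read-out (TaqMan, Fluidigm array), normalized to three housekeeping genes; HepaRG cells dosed 48 h at 8 concentrations up to 100 uM in 0.5% DMSO, duplicate; gain or loss fitted against DMSO baseline.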

Read-out in experiment [5]: matrix metalloproteinase-10 (MMP10), MMP10 (gene 4319)
Nature of the experiment: LTEA_HepaRG_MMP10: Life Technologies and Expression Analysis (LTEA) Assay for matrix metalloproteinase-10 (MMP10) using HepaRG (AID 2283517). Put shortly: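 Transcript levels come from Fluidigm qRT-PCR normalized to three housekeeping genes, with curves fitted bidirectionally against 0.5% DMSO. Human HepaRG cells were dosed for 48 hours at concentrations up to 100 uM.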

Read-out in a further experiment: MYC, MYC (gene 4609)
Nature of the experiment: LTEA_HepaRG_MYC: Life Technologies and Expression Analysis (LTEA) Assay for MYC using HepaRG (AID 2283518). Put shortly: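 HepaRG, ~100,000 cells/well, collagen I; 48 h plating; serum-free induction medium; 48 h dosing, duplicate, 100 uM top, half-log, 0.5% DMSO; total RNA → qRT-PCR MYC; gain/loss fit vs DMSO.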

Read-out in experiment [6]: matrix metalloproteinase-3 (MMP3), MMP3 (gene 4314)
Nature of the experiment: LTEA_HepaRG_MMP3: Life Technologies and Expression Analysis (LTEA) Assay for matrix metalloproteinase-3 (MMP3) using HepaRG (AID 2283519). A digest of the protocol:
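qRT-PCR read-out of MMP3 mRNA (normalised to three housekeeping genes) in HepaRG liver cells after 48 h chemical exposure; 8-point half-log series, top 100 uM, 0.5% DMSO vehicle. Bidirectional curve fitting against DMSO baseline.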

Read-out in experiment [7]: Paternally Expressed 10 (PEG10), PEG10 (gene 23089)
Nature of the experiment: LTEA_HepaRG_PEG10: Life Technologies and Expression Analysis (LTEA) Assay for Paternally Expressed 10 (PEG10) using HepaRG (AID 2283520).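 On AC50: differentiated HepaRG human liver cells in serum-free induction medium with 0.5% DMSO; PEG10 transcript by qRT-PCR normalised to ACTB GAPDH and POLR2A.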 A digest of the protocol:
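qRT-PCR read-out: PEG10 mRNA normalised to three housekeeping genes, fitted bidirectionally against 0.5% DMSO vehicle. HepaRG cells received test chemicals for 48 h in serum-free induction medium, 8 points, top 100 uM, half-log steps.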

Read-out in experiment [8]: JUN Transcription Factor, JUN (gene 3725)
Nature of the experiment: LTEA_HepaRG_JUN: Life Technologies and Expression Analysis (LTEA) Assay for JUN Transcription Factor using HepaRG (AID 2283513). Put shortly: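 HepaRG, 48 h exposure, 8-pt half-log series top 100 uM, 0.5% DMSO, duplicate. JUN mRNA by qRT-PCR (Fluidigm), housekeeping-normalized (ACTB/GAPDH/POLR2A); bidirectional curve fit vs DMSO baseline.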

Activity calls are given as the source filed them. How the source made its calls: active means hit-call score of the fitted dose curve at least 0.9, where 1 is the maximum; inactive means score below 0.9.

Turning to `CC#C[C@]1(O)CC[C@H]2[C@@H]3CCC4=CC(=O)CCC4=C3[C@@H](c3ccc(N(C)C)cc3)C[C@@]21C`, the compound was classed as inactive in [1], in [6] and in [7]. Besides, the AC50 in experiment [2] is 67.2 µM (active); in experiment [3], 76.2 µM (active); in experiment [4], 50 µM (active); in experiment [5] it was 33.5 µM (active); in the experiment with MYC, MYC (gene 4609), 50 µM (active).

`CCCCCCCCCCCCCCCS(=O)(=O)Oc1ccccc1`: the result in [1], in [8], in experiment [2], in experiment [3], in experiment [4] and in experiment [5] was inactive. For the same compound, the outcome is “inactive” with MYC, MYC (gene 4609); “inactive” in [6]; “inactive” in experiment [7].

Regarding `COC(=O)CCCCC(=O)OC`, the outcome is “inactive” in experiment [1]; “inactive” in experiment [2]; “inactive” in experiment [3]; “inactive” in [4]; “inactive” in experiment [5]; “inactive” in the experiment with MYC, MYC (gene 4609). Moreover, the outcome in [6] and in experiment [7] was inactive.

`ClC1=C(Cl)C(Cl)(Cl)C(Cl)=C1Cl`: the outcome in experiment [1] was “inactive”; in experiment [2], “inactive”; in experiment [3], “inactive”; in [4], “inactive”; in [5] it was “inactive”; in the experiment with MYC, MYC (gene 4609), “inactive”. The compound was called inactive in experiment [6] and in experiment [7].

`CCc1nn(C2CCCCC2)c2cc(C3(C#N)CCC(C(=O)O)CC3)ccc12` (configuration not stated): the AC50 in [1] is 90.5 µM (active); in [2] it was 78.9 µM (active); in experiment [3], 37.2 µM (active); in experiment [4], 80.1 µM (active); in [5], 81.6 µM (active); with MYC, MYC (gene 4609) it was 50 µM (active). The AC50 in experiment [7] is 12.8 µM (active). Also, the call in experiment [6] was inactive.

Consider `OCCC(F)(F)C(F)(F)C(F)(F)C(F)(F)C(F)(F)C(F)(F)F`, for which the outcome in experiment [1] was “inactive”; in experiment [2], “inactive”; in [3], “inactive”; in experiment [4] it was “inactive”; in experiment [5], “inactive”; with MYC, MYC (gene 4609), “inactive”. Further, the outcome in [6] and in [7] was inactive.

With `COc1ccc([N+](=O)[O-])cc1N`, the outcome in experiment [1] is “inactive”; in [2], “inactive”; in experiment [3], “inactive”; in experiment [4], “inactive”; in experiment [5] it was “inactive”; with MYC, MYC (gene 4609), “inactive”. The compound was classed as inactive in experiment [6] and in experiment [7].

For the compound `N#C[C@@H]1CC(F)(F)CN1C(=O)CNC1CC2CCC(C1)N2c1ncccn1` (some centres not stated), the outcome in experiment [1] was “inactive”; in experiment [2] it was “inactive”; in [3] it was “inactive”; in [4] it was “inactive”; in experiment [5], “inactive”; with MYC, MYC (gene 4609) it was “inactive”. For the same compound, the outcome in experiment [6] and in experiment [7] was inactive.

Regarding `OCCC(F)(F)C(F)(F)C(F)(F)C(F)(F)C(F)(F)C(F)(F)C(F)(F)C(F)(F)F`, the outcome in experiment [1] is “inactive”; in experiment [2] it was “inactive”; in [3], “inactive”; in experiment [4] it was “inactive”; in experiment [5] it was “inactive”; in the experiment with MYC, MYC (gene 4609) it was “inactive”. Besides, the result in [6] and in experiment [7] was inactive.

In the case of `CCc1ccc(CCOc2ccc(CC3SC(=O)NC3=O)cc2)nc1` (configuration not stated), the AC50 in experiment [1] was 31.3 µM (active); in experiment [2], 82 µM (active); in experiment [3], 9.92 µM (active); in experiment [4] it was 72.7 µM (active); in experiment [5], 86.3 µM (active); with MYC, MYC (gene 4609), 80.8 µM (active). Besides, the AC50 in experiment [7] was 14.2 µM (active). In addition, the result in [6] was inactive.

Turning to `O=C(O)c1ccccc1C(c1ccc(O)cc1)c1ccc(O)cc1`, the outcome was “inactive” in experiment [1]; “inactive” in experiment [2]; “inactive” in experiment [3]; “inactive” in experiment [4]; “inactive” in experiment [5]; “inactive” in the experiment with MYC, MYC (gene 4609). The call in [6] and in experiment [7] was inactive.

For `COCC(C)O` (configuration not stated), the outcome in experiment [1] is “inactive”; in [2], “inactive”; in experiment [3], “inactive”; in experiment [4], “inactive”; in experiment [5] it was “inactive”; in the experiment with MYC, MYC (gene 4609) it was “inactive”. In addition, the call in experiment [6] and in [7] was inactive.

For the compound `Nc1cccc2c(N)cccc12`, the figures for the AC50 in experiment [1], in experiment [2] and in experiment [7] were 22.6 µM (active), 73.3 µM (active) and 9.92 µM (active), respectively. For the same compound, the outcome was “inactive” in [3]; “inactive” in [4]; “inactive” in [5]; “inactive” with MYC, MYC (gene 4609); “inactive” in experiment [6].

`OC1CCCCC1`: the outcome in experiment [1] was “inactive”; in [2], “inactive”; in experiment [3], “inactive”; in experiment [4] it was “inactive”; in experiment [5], “inactive”; in the experiment with MYC, MYC (gene 4609) it was “inactive”. The call in experiment [6] and in experiment [7] was inactive.

With `CCCCC(CC)COC(=O)CCCCC(=O)OCc1ccccc1` (configuration not stated), the outcome in [1] is “inactive”; in experiment [2], “inactive”; in experiment [3], “inactive”; in experiment [4], “inactive”; in [5] it was “inactive”; in the experiment with MYC, MYC (gene 4609), “inactive”. Further, the result in experiment [6] and in experiment [7] was inactive.

`O=[N+]([O-])c1ccc(O)cc1`: the outcome in experiment [1] is “inactive”; in [2] it was “inactive”; in experiment [3], “inactive”; in [4], “inactive”; in experiment [5] it was “inactive”; with MYC, MYC (gene 4609), “inactive”. For the same compound, the call in experiment [6] and in experiment [7] was inactive.

In the case of `CC(O)CO` (configuration not stated), the outcome in experiment [1] is “inactive”; in experiment [2] it was “inactive”; in experiment [3], “inactive”; in experiment [4], “inactive”; in experiment [5], “inactive”; with MYC, MYC (gene 4609) it was “inactive”. The outcome in [6] and in experiment [7] was inactive.

The values above are taken from PubChem BioAssay (EPA / NIEHS).
